Assay results: PubChem BioAssay (EPA / NIEHS)
Inconclusive results are not listed. Activity calls are given as the source filed them. Rule for the calls: active = hit-call score of the fitted dose curve at least 0.9, where 1 is the maximum; inconclusive = response in the unintended direction; inactive = score below 0.9.

Assay: ACEA_ER_AUC_viability: ACEA Biosciences xCELLigence Real-Time Cell Analysis on Estrogen Receptor Agonism for Viability (AID 2283782);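 note: continuous compound exposure with impedance area under curve over 80 h; hit means loss of impedance signal meaning reduced cell growth or viability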
How it was run: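 T-47D human breast cells in phenol red-free RPMI1640 with 10% charcoal-stripped FBS were dosed with an 8-point 1:4 dilution series from 100 uM top final concentration, in duplicate. Impedance-based growth was followed for 80 h; AUC analysed versus DMSO.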

| Structure (SMILES) | outcome | AC50 |
| --- | --- | --- |
| CCCCCCC(O)CCCCCCCCCCC(=O)O (centres undefined) | inactive | – |
| COc1cc([C@@H]2c3cc4c(cc3[C@@H](O[C@@H]3O[C@@H]5CO[C@@H](C)O[C@H]5[C@H](O)[C@H]3O)[C@H]3COC(=O)[C@H]23)OCO4)cc(OC)c1O | – | 10.6 µM (active) |
| CCC1CCCCC1 | – | 75.8 µM (active) |
| O=C1CCCC=CCCCCCCCCCC1 | – | 84.1 µM (active) |
| COc1ccc(CCC(C)=O)cc1 | inactive | – |
| Cc1ccc(N)c(S(=O)(=O)O)c1 | inactive | – |
| ClC(c1ccccc1)(c1ccccc1)c1ccccc1 | – | 82.6 µM (active) |
| C=CC(=O)OCCC#N | – | 66.7 µM (active) |
| O=C(O)CCCCCCCCCCCC(=O)O | – | 50 µM (active) |
| Nc1ccc(Cl)c([N+](=O)[O-])c1 | inactive | – |
| Cc1occc(=O)c1OC(=O)C(C)C | inactive | – |
| C/C=C(\C)C(=O)OCCc1ccccc1 | – | 67.4 µM (active) |
| CS(=O)(=O)c1ccc(Cl)cc1 | inactive | – |
| CCOc1ccc(NC(=O)CC(C)=O)cc1 | inactive | – |
| CCC(C)=O | inactive | – |
| CN1CCOCC1 | inactive | – |
| CC(=O)O[C@@H]1C[C@@H]2CC[C@@]1(C)C2(C)C | inactive | – |
| CCCC(=O)c1ccccc1 | inactive | – |
| CN(C)c1ccncc1 | – | 32.7 µM (active) |
| CC(=O)CC(=O)Nc1ccc(C)cc1C | inactive | – |
| CCCCCCCCCCCCCCCC(=O)OC/C=C(C)/C=C/C=C(C)/C=C/C1=C(C)CCCC1(C)C | – | 40 µM (active) |
| C[C@H]1C[C@@H](O)CC(C)(C)C1 | – | 50 µM (active) |
| COC(=O)c1cccnc1 | inactive | – |
| C=C(C)C(=O)OCCOC1CC2CC1C1C=CCC21 (centres undefined) | – | 48.6 µM (active) |
